Bioassay records deposited in PubChem BioAssay by National Center for Advancing Translational Sciences (NCATS).
TGFb inhibitor: blocks TGF-b signaling; 1.2% of 410,000 active; HepG2 CAGA-GFP TGF-b/SMAD3 reporter, GFP fluorescence, 18 h; TGF-beta stimulated, 500 pg/mL final; Potency, µM (titrated, usually from 46.1 µM), inactives show at the top dose activity, negative = inhibition, most hits filed as inhibitors; note: % is set by controls: 0 for no effect and ±100 for the full control effect; nearly all actives have a fitted effect of over 65% in size
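Smad-responsive CAGA-GFP expression was quantified in HEPG2 cells exposed to compounds and 500 pg/mL final TGF-beta for 18 h at 37 degrees C; unstimulated wells defined full inhibition.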
DT40 TDP1 CPT: growth inhibition of DT40 Tdp1-/-;hTDP1 cells with camptothecin (screen for TDP1 inhibitors). chicken DT40 Tdp1-/-;hTDP1 cells + 20 nM CPT, ATP luminescence, 48 h. Potency, µM (highest dose often 46.2 µM), for inactives: at the top dose activity change, negative = growth inhibition, hits mostly inhibitors. 12% of 420,000 active; note: % is set by controls: 0 for no effect and ±100 for the full control effect; nearly all actives have a fitted effect of over 55% in size
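Chicken DT40 Tdp1-/- cells complemented with human TDP1, 400 cells/well, exposed to compounds plus 20 nM camptothecin for at least 48 h at 37 C; viability read as ATP content by CellTiter-Glo luminescence.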
DT40 TDP1 no CPT: qHTS for Inhibitors of human tyrosyl-DNA phosphodiesterase 1 (TDP1): qHTS in cells in absence of CPT; Potency, µM (doses to about 46.2 µM), for the others: at the top dose activity change, negative = growth inhibition, hits mostly inhibitors; 15% of 420,000 active; DT40 Tdp1-/- hTDP1 cells, no CPT, ATP luminescence, 48 h; note: % is set by controls: 0 for no effect and ±100 for the full control effect; nearly all actives have a fitted effect of over 55% in size
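Readout: luminescence from CellTiter-Glo after 30 min in the dark at RT. Cells: DT40 Tdp1-/- with stable hTDP1, 400/well. Exposure: compounds alone, ≥48 hr, 37 °C.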
HepG2 viability: kills HepG2 cells in TGF-b inhibitor counter-screen; 0.76% of 410,000 active; HepG2 CAGA-GFP viability, ATP luminescence, 18 h; Potency, µM (top dose mostly 46.1 µM), for inactives: at the top dose activity change, negative = cytotoxicity, usual class: cytotoxic
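CellTiter-Glo luminescence gave cytotoxicity after 18 hours at 37 degrees C. The cells were HepG2 CAGA-GFP in 1% FBS DMEM, stimulated with 500 pg/mL TGF-beta after compound addition. %Activity was normalised to no-cell wells (complete cell-killing) and DMSO (no toxicity), and curves were fitted and classified.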
ATXN viability: reduces viability in counter-screen for ATXN expression inhibitors. S2 cells (HEK-293 line with an ATXN2-luciferase reporter) viability, CellTiter-Fluor protease fluorescence, 24 h. Potency, µM (top dose mostly 56.7 µM), most hits filed as cytotoxic. 0.49% of 400,000 active; note: nearly all actives have a fitted effect of over 40% in size
ATXN2 expr inh: ATXN2 expression inhibition. AID 1745845. 0.72% of 360,000 active. HEK-293 ATXN2-luciferase reporter, luminescence, 24 h. Potency, µM (top dose mostly 57 µM), for inactives: at the highest dose activity change, negative = inhibition, actives largely listed as inhibitors; note: % is set by controls: 0 for no effect and ±100 for the full control effect; nearly all actives have a fitted effect of over 55% in size
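ATXN2-luciferase reporter cells (luciferase flanked by upstream and downstream ATXN2 gene portions) were treated 24 h at 37 °C with compounds at up to 57 uM. SteadyGlo luminescence gave expression; GF-AFC fluorescence gave viability.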
* marks the source's active call; other numbers are inactive results; i = inactive; ? = inconclusive; · = no result shown; [ ] = dose if it differs, or a comment. Only some compounds are listed: those with a hit (about 17% of all), similar ones and a draw of the others. Calls come from the whole dose curve; as a rule, active = well fitted curve in the direction sought with a large enough effect; inconclusive = small, poorly fitted or top-dose-only effect, or another doubt; inactive = no such curve, though single readings can be large; an effect the other way counts as inactive or inconclusive. Potency is the fitted concentration of half-maximal effect.

SMILES	TGFb inhibitor	DT40 TDP1 CPT	DT40 TDP1 no CPT	HepG2 viability	ATXN viability	ATXN2 expr inh
CCCCc1nnc(NC(=O)c2ccccc2OCc2c(C)noc2C)s1	3%	16µM*	23µM*	5%	i	8%
Cc1cccc(C(=O)NCC2Cc3cc(F)cc(-c4cnccn4)c3O2)n1 (stereo not given)	·	3%[9.04 µM]	?	·	i	·
CC(C)Cc1ccc(-c2cc3nc(NCCc4ccc(S(N)(=O)=O)cc4)ccn3n2)cc1	11%	23µM*	12µM*	-32%	i	-19%
CC(CNC(=O)c1ccc2nc(Cc3ccccc3)oc2c1)c1ccccc1 (stereo not given)	-15%	?	16µM*	-30%	?	-38%
O=C(NC1CCCC1)c1cccc2c1C(=O)c1ccc(Cl)cc1S2(=O)=O	-32%	-4%	-20%	3%	i	-9%
COc1ccc(OC)c(C2=NS(=O)(=O)N(C)C(C(=O)Nc3ccc(F)cc3F)=C2)c1	?	16µM*	7.3µM*	-14%	i	-14%
COc1cc(/C=C(/C#N)c2nc3ccccc3[nH]2)ccc1OCC(=O)Nc1ccccc1C(C)C	?	4.6µM*	5.8µM*	-50%	·	?
CCOC(=O)COc1ccc2ccccc2c1/C=C/[N+](=O)[O-]	5µM*	5.2µM*	3.7µM*	5.6µM*	14µM*	?
CNC(=O)c1ccc2c(c1)N(Cc1cc(C)ccc1C)C(=O)c1ccccc1S2	·	?	?	-41%	·	·
C(#CC12CC3CC(CC(C3)C1)C2)CN1CCOCC1	-1%	-10%	4%	-3%	i	0%
Cc1nc2c(C(=O)O)cnn2c(C)c1Cc1ccccc1F	-22%	-18%	-4%	0%	?	2%
CCN(CC)CCCNC(=O)c1cc(-c2ccc(O)cc2)on1	?	-4%	-13%	-13%	?	0%
Cc1ccc(OCC(=O)Nc2c(C(=O)c3ccccc3)oc3ccccc23)cc1C	-8%	1%	-26%	2%	i	3%
O=C(CN1C(=O)C(=O)c2ccccc21)NC1CCCCC1	?	26µM*	23µM*	3%	i	3%
COc1cccc(OCc2nc3ccccc3n2Cc2ccccc2)c1	?	?	18µM*	-55%	i	33%
CC(=O)NCCc1ccc(S(=O)(=O)Nc2cccnc2)cc1	6%	-15%	-9%	-1%	?	-7%
CS(=O)(=O)Nc1ccc(C(=O)CC(=O)Nc2ccc([N+](=O)[O-])cc2)cc1	-1%	-1%	-18%	-1%	i	-9%
O=S(=O)(NCc1ccc(F)cc1)c1ccccc1Br	1%	?	?	-3%	i	-11%
COc1cc(OC)cc(C(=O)Nc2ccccc2C(=O)NC2CC2)c1	?	?	16µM*	-16%	?	-19%
CC1(C)C(C=C(Cl)Cl)C1C(=O)N/N=C/c1ccccc1F (stereo not given)	-28%	?	29µM*	-5%	i	-12%
CCOC(=O)c1cc2sccc2n1CC(=O)c1ccc2c(c1)OCCO2	4%	15µM*	13µM*	-12%	i	-24%
COc1ccccc1-c1nnc(Sc2nc([N+](=O)[O-])nn2C)o1	-4%	?	16µM*	2%	·	10µM*
CC1(C(=O)NCc2ccncc2)Cc2c(-c3cccc(C(F)(F)F)c3)ccnc2O1 (stereo not given)	-3%	?	?	-14%	i	-16%
CC(C(=O)NC1CCCC1)N(C(=O)Cn1nnc(-c2ccc(F)cc2)n1)c1ccccc1F (stereo not given)	-10%	23µM*	23µM*	-11%	i	-19%
COc1ccc(-n2ncc(C(=O)N3CCN(c4ccccn4)CC3)c2C2CCN(C(=O)OC(C)(C)C)CC2)cc1	11%	?	21µM*	9%	·	·
SMILES	TGFb inhibitor	DT40 TDP1 CPT	DT40 TDP1 no CPT	HepG2 viability	ATXN viability	ATXN2 expr inh
c1csc(-c2nc(NCC3CCCO3)c3ccccc3n2)c1 (stereo not given)	-15%	?	?	-19%	i	-5%
C#CCOCCOCCOCCNc1nc(N2CCN(C(=O)CCCCCCCCCCNC(=O)[C@H]([C@@H](C)CC)n3cc(CCCCCN)nn3)CC2)nc(N2CCN(C(=O)CCCCCCCCCCNC(=O)[C@@H]([C@H](C)O)n3cc(C)nn3)CC2)n1	?	16µM*	?	-102%	16µM*	16µM*
Cc1ccc(C)c(S(=O)(=O)N2CCC3(CC2)OCCN3S(=O)(=O)c2cccs2)c1	-3%	?	?	-4%	i	-14%
CCC1CCCCN1C(=O)CSc1nnc(-c2ccc(Cl)cc2)o1 (stereo not given)	-2%	21µM*	16µM*	-2%	i	1%
CC(=O)OC(=C(OC(C)=O)c1ccccc1)c1ccccc1	0%	-30%	-5%	5%	i	-1%
O=C(NC1CCCCC1)C1c2ccccc2OCC(=O)N1Cc1ccc2c(c1)OCO2 (stereo not given)	·	-6%	-11%	·	i	6%
Cc1cc(F)ccc1NC(=O)c1cc(S(=O)(=O)N2CCCC2)cn1C	-2%	-4%	-8%	-19%	i	-4%
CCC(=O)Nc1cccc(C(=O)c2ccccc2)c1	1%	-17%	-9%	-3%	i	19%
S=C(NCc1ccc(Cl)cc1)NN1CCOCC1	-1%	5%	-19%	-11%	i	-20%
COc1ccc2[nH]c3c(=O)n(Cc4ccc(C(=O)NCC5CCCO5)cc4)c(=S)[nH]c3c2c1 (stereo not given)	9%	-10%	-20%	-1%	i	·
CCN1CCN(Cc2ccc(NC(=O)c3cc(NC(=O)c4cnn(-c5ccccc5)c4N)cc(OC)c3)cc2C(F)(F)F)CC1	?	21µM*	21µM*	-79%	25µM*	?
CCOC(=O)C1CCCN(C(=O)c2ccc(NC(=O)c3nsc4ccccc34)cc2)C1 (stereo not given)	-44%	?	16µM*	-14%	i	42%
O=C(N/N=C\C=C\c1ccco1)C1COc2ccccc2O1 (stereo not given)	?	2.6µM*	10µM*	5%	i	28%
CCc1ccccc1Nc1nn2c(=O)c3ccc(C(=O)NC4CCCCC4)cc3nc2s1	1%	10µM*	13µM*	4%	i	-9%
COc1ccc(C2CC(=O)c3cc(-c4nc(-c5ccc(Cl)cc5)cs4)c(=O)[nH]c3C2)cc1 (stereo not given)	30%	-6%	-27%	0%	i	7%
O=c1[nH]cnc2c1ncn2[C@@H]1O[C@H](COS(=O)(=O)O)[C@@H](O)[C@H]1O	?	3.7µM*	?	3%	i	-4%
Cc1ccc(S(=O)(=O)CCSc2nc(C)cc(C)c2C#N)cc1	-19%	?	?	-7%	i	0%
COC(=O)c1cc(CSc2ncnc3sccc23)oc1C	5%	-25%	-22%	-2%	i	19%
